Records with an inconclusive call do not appear. Calls of active or inactive are those of the source. Unless noted, the call rests on the fitted dose curve; in most records, active means well fitted curve in the direction sought with a large enough effect in the repeat runs; inconclusive means weak or mixed curves; inactive means no such curve, though single readings can be large; an effect the other way counts as inactive or inconclusive.
Key:
[1] = qHTS assay for small molecules that induce genotoxicity in human embryonic kidney cells expressing luciferase-tagged ATAD5 (AID 651632); further: nearly all actives have a fitted effect of over 15% in size
Method in brief: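 Quantitative HTS in HEK293T expressing luciferase-tagged ATAD5, whose levels rise upon DNA damage. Exposure ran 16 hr at 37C and 5% CO2, with luminescence read 30 min after Amplite addition at room temperature.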

[2] = qHTS assay for small molecule agonists of the p53 signaling pathway - cell viability (AID 651633; calls by dose curve;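 further: p53RE-bla HCT reporter cells with a stable beta-lactamase p53 reporter; series mostly up to about 83 µM; nearly all actives have a fitted effect of over 30% in size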)
Method in brief: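 Viability counter-read: CellTiter-Glo luminescence (30 min, room temperature) in the same p53RE-bla plates. These plates had been exposed to compounds for 16 h at 37 C.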

[3] = qHTS assay for small molecules that induce genotoxicity in human embryonic kidney cells expressing luciferase-tagged ATAD5 - cell viability (AID 651634; calls by dose curve; further: nearly all actives have a fitted effect of over 25% in size)
Method in brief: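 After 15.5 hr incubation with compound at 37C, 5% CO2, HEK293T ATAD5-luciferase cells received CellTiter-Fluor reagent; fluorescence intensity was quantified following 30 min at 37C.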

[4] = qHTS assay for small molecule disruptors of the mitochondrial membrane potential - cell viability (AID 720634; calls by dose curve;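 further: human HepG2 liver cancer cells; series mostly up to about 83 µM; nearly all actives have a fitted effect of over 20% in size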)
Method in brief: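 ATP-based luminescent viability readout (CellTiter-Glo, 30 min, room temperature) in HepG2 cells multiplexed with the m-MPI membrane potential dye; compound exposure lasted 1 hr at 37 C.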

[5] = qHTS assay to test for compound auto fluorescence at 590 nm (red) in HepG2 cells (AID 720674)
Method in brief: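 We screened compounds on adherent HepG2 cells, incubating them for an hour at 37 C in 5% CO2 before reading emission at 590 nm under 540 nm excitation; values reflect equivalence to Rose Bengal sodium fluorescence.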

[6] = qHTS assay to test for compound auto fluorescence at 535 nm (green) in HepG2 cells (AID 720675)
[7] = qHTS assay to test for compound auto fluorescence at 460 nm (blue) in HEK293 cells (AID 720678)
Method in brief: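 Blue read-out at excitation 405 nm and emission 460 nm follows overnight compound exposure of HEK293 cells at 37C in 5% CO2. Activity is given as auto fluorescence equivalency to triamterene.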

[8] = qHTS assay to test for compound auto fluorescence at 590 nm (red) in HEK293 cells (AID 720679)
Method in brief: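 Red channel, Ex/Em 540/590nm; signal expressed as equivalency to Rose Bengal sodium. HEK293, 2,000 cells/well, 10% dialyzed FBS; 23 nL compound pinned after 4-5 hr attachment; overnight 37C/5% CO2 before reading.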

[9] = qHTS assay for small molecule disruptors of the mitochondrial membrane potential (AID 720635)
Method in brief: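 Mitochondrial membrane potential tracked with Mito-MPS dye, red aggregates (ex 540/em 590 nm) against green monomers (ex 490/em 535 nm). Compound treatment 1 hr at 37C, dye 30 min in HepG2.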

Measured: Potency

CC1(C)CC(O)CC(C)(C)N1[O]
not listed: [9]
inactive: all other assays above

CC1=C(C)C(=O)C(CCCCC#CCCCC#CCO)=C(C)C1=O
not listed: [9]
inactive: all other assays above

CC(C)CCCCCOC(=O)CS
not listed: [9]
inactive: all other assays above

CCOC(C)OCC
not listed: [9]
inactive: all other assays above

N#C[C@@H]1CC(F)(F)CN1C(=O)CNC1CC2CCC(C1)N2c1ncccn1 (stereo not given in full)
not listed: [9]
inactive: all other assays above

SCCOCCOCCS
not listed: [9]
inactive: all other assays above

CO[C@@H]1[C@@H](O[C@@H]2O[C@H](C)[C@@H](O[C@H]3C[C@@](C)(O)[C@@H](O)[C@H](C)O3)[C@H](N(C)C)[C@H]2O)[C@@H](CC=O)C[C@@H](C)[C@@H](O[C@@H]2CC[C@H](N(C)C)[C@@H](C)O2)/C=C/C=C/C[C@@H](C)OC(=O)C[C@H]1OC(C)=O
inactive: all assays above

O=C(Cl)c1ccc(F)c(Cl)c1
not listed: [9]
inactive: all other assays above

Reference: PubChem BioAssay (Tox21)
